# Experimental data from PubChem BioAssay (NCI).
# This is part of a sample that, as a whole, favours compounds with a hit. Of some 83,000 tested, about 20% had one in any assay.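 Testing used 96-well plates and a 48-hour single-concentration exposure. Example: -40 means 40% of the starting cells died.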 Values without a mark were called inactive. Activity calls are given as the source filed them. The calls were made as follows: active = growth percent below 10; inactive = the rest.
# Key:
# Assay in all cases: NCI-60 one-dose screen, 48 h (100 = growth as untreated, 0 = no growth, -100 = all killed)
# Conditions in all cases: 10 µM
# T-47D breast = test system: T-47D breast
# BT-549 breast = test system: BT-549 breast
# MDA-MB-435 melanoma = test system: MDA-MB-435 melanoma
# SW-620 colon = test system: SW-620 colon
# HCT-116 colon = test system: HCT-116 colon
# HCC-2998 colon = test system: HCC-2998 colon
# KM12 colon = test system: KM12 colon
# MDA-MB-468 breast = test system: MDA-MB-468 breast
# MCF7 breast = test system: MCF7 breast
SMILES,growth (T-47D breast),growth (BT-549 breast),growth (MDA-MB-435 melanoma),growth (SW-620 colon),growth (HCT-116 colon),growth (HCC-2998 colon),growth (KM12 colon),growth (MDA-MB-468 breast),growth (MCF7 breast)
O=C(CNc1nc(-c2ccccc2)cs1)Nc1ccc(Br)cc1,-51.4% (active),-61.2% (active),-1.09% (active),-64.6% (active),-44.9% (active),-98.1% (active),-68.3% (active),-84.1% (active),–
COc1ccc(C(=O)Nc2sc3c(c2C#N)CCC(=O)C3)cc1C(F)(F)F,-51.2% (active),-58.3% (active),-21.7% (active),-30.7% (active),0.735% (active),6.84% (active),10.4%,-38.9% (active),–
O=C(CNc1nc(-c2ccccc2)cs1)Nc1cccc([N+](=O)[O-])c1,-49.9% (active),-73.1% (active),-77.9% (active),-66.7% (active),-34.2% (active),-99.8% (active),-44% (active),-90.6% (active),–
C/C(=C\CSc1ccccc1C(=O)O)CCCC(C)CCCC(C)CCCC(C)C (stereo not drawn),37.3%,80.6%,71.8%,55.1%,34.4%,18.3%,46.4%,60.3%,–
CCCn1c(=O)c2[nH]c(-c3ccc(OCc4nc5ccccc5[nH]4)cc3)nc2n(CCC)c1=O,59.9%,21.1%,67%,46.8%,5.38% (active),64.8%,–,23.6%,–
O=C(/C=C/Nc1ccccc1)c1ccc2c(c1)Nc1ccccc1S2,78.1%,95.6%,85%,89.3%,79.2%,95.4%,87%,61.5%,–
COc1ccc(OC)c(-c2cc(-c3c[nH]c4ccccc34)nc(N)c2C#N)c1,0.648% (active),-25.4% (active),-5.04% (active),6.61% (active),-45.8% (active),-37.1% (active),-27.6% (active),-9.53% (active),–
CC1=C(C(=O)OC(C)C)C(c2ccc(O)cc2)NC(=S)N1 (stereo not drawn),102%,82.7%,–,120%,98.1%,107%,106%,–,97.7%
CC1(C)CC[C@]2(C(=O)Nc3ccccc3)CC[C@]3(C)C(=CC[C@@H]4[C@@]5(C)CC[C@H](N)C(C)(C)[C@@H]5CC[C@]43C)[C@H]2C1,81.5%,113%,59.1%,8.55% (active),-99.5% (active),-64.3% (active),36.1%,1.83% (active),–
N#Cc1c(NC(=O)c2ccc(C(F)(F)F)cc2)sc2c1CCC(O)=C2,22.9%,58.7%,-33.8% (active),17.1%,23.9%,47.3%,18.2%,–,–
CN1CCc2c(sc3ncnc(N/N=C/c4ccc5ccccc5c4)c23)C1,92.1%,71.1%,72.5%,22.9%,-13.2% (active),73.8%,78.1%,42%,–
[2H]C([2H])([2H])Oc1ccc2ncc(C#Cc3cncc(C(=O)Nc4ccc(CN5CCN(C)CC5)c(C(F)(F)F)c4)c3)n2n1,-24.5% (active),-57.5% (active),-67.2% (active),-67.8% (active),-29.5% (active),-84.8% (active),-94.1% (active),-90.3% (active),–
CN1C(=O)/C(=C/c2nccs2)SC1=S,45.9%,90.2%,–,92.5%,85.2%,113%,90.2%,–,38.2%
CC(=O)Nc1ccc(-c2cn(-c3cccc(C(=O)Nc4cc(CN5CCOCC5)cc(C(F)(F)F)c4)c3)nn2)cn1,-71.5% (active),-82.1% (active),-89.1% (active),-72.6% (active),-56.1% (active),-95.6% (active),-42.7% (active),-92.1% (active),–
COc1ccc2[nH]cc(/C=N/Nc3ccc(Br)cn3)c2c1,22.3%,-2.65% (active),13.8%,19.2%,8.63% (active),10.2%,-0.565% (active),-40.9% (active),–
COC(=O)c1c(C(=O)OC)c2n(c1C)[C@@H]([C@@H](C)[C@H]1CC[C@H]3[C@@H]4CCC5=CC(=O)CC[C@]5(C)[C@H]4CC[C@]13C)SC2,4.62% (active),-3.38% (active),22.4%,34.2%,23.2%,45%,25.8%,11.2%,–
COc1ccccc1[C@H]1C(C(=O)c2ccc(Cl)cc2)C2(N[C@@H]1c1ccccc1)C(=O)Nc1ccc(Cl)cc12 (stereo partly drawn),5.84% (active),-1.27% (active),-44.4% (active),6.3% (active),10.1%,-18.8% (active),9.71% (active),-43.9% (active),–
COc1cnc2c(c1)C(=O)c1c-2n(CCCNCCO)c(=O)c2cc(OC)c(OC)cc12,10.1%,40.7%,49.7%,38.4%,1.67% (active),30.3%,54.5%,-48.8% (active),–
O=C(/C=C/Nc1ccc(F)cc1F)c1ccc2c(c1)Nc1ccccc1S2,80.1%,85.7%,–,55.1%,58.6%,79.7%,51.6%,–,37.9%
CN(CCO)c1oc(-c2ccccc2)nc1[P+](c1ccccc1)(c1ccccc1)c1ccccc1,0.664% (active),-22.5% (active),2.53% (active),11.5%,6.5% (active),10.8%,-39.4% (active),-55.9% (active),–
CCOc1ccc(/C=N/NC(=O)Cn2nc(Cc3ccccc3)c3onc(C)c3c2=O)cc1,44.9%,6.06% (active),55.3%,43.3%,10.3%,60.6%,–,-7.05% (active),–
CCOC(=O)C1=C(N)N(c2ccc(C)cc2)C2=C(C(=O)CC(C)(C)C2)C1c1ccccc1OC (stereo not drawn),97.8%,95.7%,111%,105%,103%,106%,108%,101%,–
CC(C)(C)Nc1nc2cc(Cl)c(Cl)cc2nc1S(C)(=O)=O,31.3%,-29.7% (active),44.6%,-74.5% (active),13.1%,42.2%,81.3%,-28.5% (active),–
O=c1[nH]c2ccccc2cc1CSc1ccc(Nc2nccc(-c3ccc(C(F)(F)F)cc3)n2)cc1,18.8%,31.7%,63.3%,31%,6.96% (active),48.1%,–,-17.5% (active),–
N#Cc1ccc(-c2nn(-c3ccc(C(=O)O)cc3)cc2CNc2cc(Cl)cc(Cl)c2)cc1,25.9%,-1.57% (active),40.1%,49.2%,12.5%,9.16% (active),18.6%,43.4%,–
O=c1[nH]n(C(=S)N/N=C/c2ccc(F)cc2)c(=O)c2ccccc12,58.7%,70.1%,84.5%,30.4%,-66% (active),92.9%,36.2%,57.7%,–
CNC(=O)c1cc(-c2ccc(NC(=O)Nc3ccc(C)cc3)cc2)nc2cccnc12,89.6%,104%,109%,104%,89.7%,121%,102%,-14.3% (active),–
Cc1cc(=O)oc2cc(OCCCCOc3ccc(/C=C/C(=O)Nc4cccc(Cl)c4)cc3)ccc12,24.5%,41%,–,61.9%,79.7%,94.2%,72.5%,3.36% (active),50.8%
COc1ccc(CN2[C@H](C(=O)NCCCCCCC(=O)NO)Cc3c([nH]c4ccccc34)[C@H]2C2CC2)cc1,-10.3% (active),25.5%,–,-68.1% (active),2.09% (active),-36.7% (active),12.5%,4.06% (active),6.39% (active)
CN1CCN(Cc2ccc(NC(=O)c3cncc(C#Cc4cnc5ccc(N[C@@H]6CCOC6)nn45)c3)cc2C(F)(F)F)CC1,-63.2% (active),-71.3% (active),–,-41.9% (active),-63.9% (active),-99.7% (active),-90.7% (active),-96.2% (active),-88.1% (active)
